Experimental data: PubChem BioAssay
The source made the active and inactive calls. Unless noted, how the calls were made is not given here.

Assays:
[1] = system: Wnt5a (protein binding on small-molecule microarray); assay: small molecules binding Wnt5a protein – biophysical, small-molecule microarray, 635/667 nm fluorescence, primary screen (AID 1142); details: 635 nm fluorescence, higher = more signal;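 further: fluorescence read at 667 nm with signal to noise per printed feature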
[2] = ATP-based viability of Huh7 replicon cells – cell-based, CellTiter-Glo luminescence, basal, 48 h, cytotoxicity control for HCV replication inhibitor project, primary screen (AID 1143); details: higher = more signal, called active from +8 up or from −8 down;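 further: Huh7 hepatoma cells carrying a hepatitis C replication reporter with no stimulus; test concentration not given here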
[3] = Pseudomonas biofilm growth suppression – PAO1 strain, BacTiter-Glo luminescence, LB-PBS, primary screen (AID 1144); details: P. aeruginosa PAO1 biofilm, 12 h, higher = more signal
[4] = basal CRE-LacZ reporter activity in PC12 – cell-based, unstimulated, primary screen (AID 1145); details: no forskolin, luminescence, 4.5 h, higher = more signal, called active from +8 up or from −8 down
[5] = forskolin-driven CRE-LacZ activity in PC12 – cell-based, CRE-LacZ reporter, forskolin-stimulated, primary screen (AID 1146); details: luminescence, 4.5 h, higher = more signal, called active from +8 up or from −8 down;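 further: PC12 cells with 6xCRE LacZ reporter stimulated by forskolin 10 µM; beta-galactosidase reporter signal reflecting CREB driven transcription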
[6] = molecular target: Streptavidin (Streptomyces avidinii) (UniProt P22629); assay: compounds binding control protein streptavidin – biophysical, small-molecule microarray, 635/667 nm fluorescence, artefact control for SMM compound annotation, primary screen (AID 1147); details: higher = more signal;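 further: signal reflects streptavidin binding to arrayed compounds as a control protein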
Streptavidin (Streptomyces avidinii), sequence (P22629 whole entry, looked up): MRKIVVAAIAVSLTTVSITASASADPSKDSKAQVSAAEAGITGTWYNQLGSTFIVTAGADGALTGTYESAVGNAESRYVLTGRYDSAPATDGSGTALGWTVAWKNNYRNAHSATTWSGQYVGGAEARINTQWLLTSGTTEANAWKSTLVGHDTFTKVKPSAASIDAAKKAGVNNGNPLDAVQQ

[7] = probe aInhba binding on compound microarray – biochemical, small-molecule microarray, 635/667 nm fluorescence, primary screen (AID 1148); details: higher = more signal;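 further: score merges 667nm spot fluorescence with signal-to-noise for antibody binding to printed compounds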
Torsin-1A (Homo sapiens) [8] = molecular target: Torsin-1A (Homo sapiens) (UniProt O14656); assay: TOR1A wild-type binding on microarray – cell lysate, small-molecule microarray, lysate, 635/667 nm, primary screen (AID 1149); details: COS7 hTOR1A-WT lysate, 635 nm fluorescence, higher = more signal
Torsin-1A (Homo sapiens), sequence (O14656 whole entry, looked up): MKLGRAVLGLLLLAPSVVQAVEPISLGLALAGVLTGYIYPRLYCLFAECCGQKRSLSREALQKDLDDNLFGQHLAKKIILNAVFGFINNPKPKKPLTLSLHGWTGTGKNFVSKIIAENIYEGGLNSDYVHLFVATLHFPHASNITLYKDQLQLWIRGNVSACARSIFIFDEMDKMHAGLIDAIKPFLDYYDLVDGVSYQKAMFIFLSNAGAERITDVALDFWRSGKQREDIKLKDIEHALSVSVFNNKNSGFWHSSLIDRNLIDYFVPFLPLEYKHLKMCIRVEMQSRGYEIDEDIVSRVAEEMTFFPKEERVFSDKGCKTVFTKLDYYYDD

Torsin-1A (Homo sapiens) [9] = molecular target: Torsin-1A (Homo sapiens) (UniProt O14656); assay: torsin A mutant lysate binding on microarrays – cell lysate, small-molecule microarray, COS7 lysate, 635/667 nm fluorescence, primary screen (AID 1150); details: COS7 hTOR1A mutant lysate, 635 nm fluorescence, higher = more signal;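 further: score pools 667 nm emission and signal to noise measuring lysate protein binding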
[10] = system: Sonic hedgehog protein (Shh); assay: Sonic hedgehog microarray binding compounds – biochemical, small-molecule microarray, 635/667 nm fluorescence, primary screen (AID 1151); details: 635 nm fluorescence, higher = more signal;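 further: Shh protein binding to compounds spotted on small-molecule microarray slides; score combines spot fluorescence intensity with signal-to-noise across triplicate slides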
[11] = optical density shifts of acrAB sulA E. coli – strain DRC41, OD650, 48 h, E. coli filamentation inducer project, primary screen (AID 1152); details: higher = more signal, called active from +8 up or from −8 down;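 further: E. coli MC1000 strain DRC41 lacking acrAB efflux pump and sulA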
[12] = probe aLefty1 binding on compound microarray – biochemical, small-molecule microarray, 635/667 nm fluorescence, primary screen (AID 1153); details: higher = more signal;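 further: score merges spot fluorescence with signal-to-noise ratio from the scanned slide images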
[13] = plasmodial surface anion channel blockers, osmotic lysis – cell-based, P. falciparum Indochina, OD700, 1 h, primary screen (AID 1154); details: P. falciparum Indochina infected RBC osmotic lysis, higher = more signal, called active from +8 up or from −8 down
[14] = plasmodial surface anion channel blockers, osmotic lysis – cell-based, P. falciparum Indochina, OD700, 2 h, primary screen (AID 1155);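 further: lysis reports solute entry through the parasite surface anion channel PSAC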; details: P. falciparum Indochina infected erythrocytes, higher = more signal, called active from +8 up or from −8 down
[15] = changes in parasitized red cell lysis, either direction – P. falciparum Indochina, OD700, 3 h, PSAC antagonist project, primary screen (AID 1156); details: P. falciparum-infected erythrocytes, osmotic lysis, higher = more signal, called active from +8 up or from −8 down
[16] = plasmodial surface anion channel blockers, osmotic lysis – cell-based, P. falciparum Indochina, OD700, 18 h, primary screen (AID 1157); details: P. falciparum Indochina infected erythrocytes, osmotic lysis OD700, 18 h; higher = more signal, called active from +8 up or from −8 down
[17] = S6 kinase pathway phospho-S6 level changes – cell-based, A549, cytoblot, luminescence, serum-stimulated, primary screen (AID 1158); details: 5 h, higher = more signal;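 further: serum-stimulated A549 lung adenocarcinoma cells; signal is phosphorylated S6 detected by cytoblot immunostaining with HRP secondary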
[18] = molecular target: NADPH oxidase 2 (Homo sapiens) (UniProt P04839); assay: compounds shifting NOX2 Amplex Red fluorescence – cell-based, HEK293-NOX2, PMA-stimulated, NOX inhibitor project, primary screen (AID 1159); details: 45 min, higher = more signal, called active from +8 up or from −8 down; further: test concentration not given here
NADPH oxidase 2 (Homo sapiens), sequence (P04839 whole entry, looked up): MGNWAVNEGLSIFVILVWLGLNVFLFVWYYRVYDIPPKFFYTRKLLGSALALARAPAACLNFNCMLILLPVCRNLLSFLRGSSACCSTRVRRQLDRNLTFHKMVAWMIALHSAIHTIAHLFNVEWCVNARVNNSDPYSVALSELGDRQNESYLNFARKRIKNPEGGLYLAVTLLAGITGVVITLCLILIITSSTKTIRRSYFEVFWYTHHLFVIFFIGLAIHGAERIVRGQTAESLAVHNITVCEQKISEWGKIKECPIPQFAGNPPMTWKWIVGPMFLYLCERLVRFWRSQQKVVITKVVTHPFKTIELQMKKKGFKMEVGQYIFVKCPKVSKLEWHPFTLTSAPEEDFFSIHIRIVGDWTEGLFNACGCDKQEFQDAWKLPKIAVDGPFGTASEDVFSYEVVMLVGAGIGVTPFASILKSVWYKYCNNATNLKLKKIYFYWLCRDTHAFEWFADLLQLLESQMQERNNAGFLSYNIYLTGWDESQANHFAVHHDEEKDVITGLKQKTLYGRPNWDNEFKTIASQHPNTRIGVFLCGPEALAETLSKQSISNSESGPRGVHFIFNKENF

[19] = molecular target: NADPH oxidase 4 (Homo sapiens) (UniProt Q9NPH5); assay: compounds shifting NOX4 Amplex Red fluorescence – cell-based, HEK293-NOX4, tetracycline-induced, NOX inhibitor project, primary screen (AID 1160); details: HEK293-NOX4, Amplex Red H2O2 fluorescence, 45 min; higher = more signal, called active from +8 up or from −8 down
NADPH oxidase 4 (Homo sapiens), sequence (Q9NPH5 whole entry, looked up): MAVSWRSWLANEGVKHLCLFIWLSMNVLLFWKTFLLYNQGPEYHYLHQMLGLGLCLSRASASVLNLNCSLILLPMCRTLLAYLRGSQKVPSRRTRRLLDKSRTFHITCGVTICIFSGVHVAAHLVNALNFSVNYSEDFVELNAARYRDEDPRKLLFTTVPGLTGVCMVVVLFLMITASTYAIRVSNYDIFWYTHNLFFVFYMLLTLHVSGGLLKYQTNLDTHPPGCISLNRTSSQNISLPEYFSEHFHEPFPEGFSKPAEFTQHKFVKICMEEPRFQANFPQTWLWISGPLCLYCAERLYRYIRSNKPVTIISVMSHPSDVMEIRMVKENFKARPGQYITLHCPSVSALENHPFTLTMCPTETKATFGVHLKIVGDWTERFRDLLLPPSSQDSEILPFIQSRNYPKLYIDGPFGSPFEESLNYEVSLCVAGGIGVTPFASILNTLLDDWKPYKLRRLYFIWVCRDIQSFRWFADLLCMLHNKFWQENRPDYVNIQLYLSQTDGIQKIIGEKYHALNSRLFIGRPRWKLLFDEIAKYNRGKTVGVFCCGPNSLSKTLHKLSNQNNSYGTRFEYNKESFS

[20] = molecular target: NADPH oxidase 5 (Homo sapiens) (UniProt Q96PH1); assay: compounds shifting NOX5 Amplex Red fluorescence – cell-based, HEK293-NOX5, NOX inhibitor project, primary screen (AID 1161); details: HEK293-NOX5, ionomycin, 45 min, higher = more signal
NADPH oxidase 5 (Homo sapiens), sequence (Q96PH1 whole entry, looked up): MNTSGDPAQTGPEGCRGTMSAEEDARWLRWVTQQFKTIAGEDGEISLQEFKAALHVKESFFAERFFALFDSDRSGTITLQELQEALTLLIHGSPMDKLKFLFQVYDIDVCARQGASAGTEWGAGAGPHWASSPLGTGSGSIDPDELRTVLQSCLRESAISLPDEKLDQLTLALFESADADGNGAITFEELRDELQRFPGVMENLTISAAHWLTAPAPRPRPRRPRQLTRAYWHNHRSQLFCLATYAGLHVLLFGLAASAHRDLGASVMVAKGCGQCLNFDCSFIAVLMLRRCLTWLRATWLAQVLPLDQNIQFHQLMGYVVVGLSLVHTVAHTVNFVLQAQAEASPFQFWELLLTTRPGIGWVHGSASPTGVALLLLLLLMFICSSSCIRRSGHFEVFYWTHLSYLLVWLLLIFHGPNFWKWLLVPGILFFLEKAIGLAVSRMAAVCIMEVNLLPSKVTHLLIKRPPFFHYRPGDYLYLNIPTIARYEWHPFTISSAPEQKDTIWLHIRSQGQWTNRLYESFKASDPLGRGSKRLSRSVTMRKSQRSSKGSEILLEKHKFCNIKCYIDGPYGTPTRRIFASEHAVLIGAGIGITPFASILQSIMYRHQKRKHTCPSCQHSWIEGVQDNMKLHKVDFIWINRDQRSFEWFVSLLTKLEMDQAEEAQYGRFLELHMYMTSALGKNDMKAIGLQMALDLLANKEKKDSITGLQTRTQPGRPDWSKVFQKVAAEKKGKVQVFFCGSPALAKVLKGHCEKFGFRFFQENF

Row | Structure (SMILES) | composite z-score [1] | z-score [2] | z-score [3] | z-score [4] | z-score [5] | composite z-score [6] | composite z-score [7] | composite z-score (Torsin-1A (Homo sapiens) [8]) | composite z-score (Torsin-1A (Homo sapiens) [9]) | composite z-score [10] | z-score [11] | composite z-score [12] | z-score [13] | z-score [14] | z-score [15] | z-score [16] | z-score [17] | z-score [18] | z-score [19] | z-score [20]
1 | COc1ccc([Si](C)(C)[C@H]2[C@H](CCn3cc([C@H](O)c4ccccc4)nn3)O[C@@]3(C(=O)N(Cc4ccc(N5CCC5=O)cc4)c4ccccc43)[C@@H]2C)cc1 | 0.826 | -3.89 (inactive) | 0.572 (inactive) | 0.31 (inactive) | -1.05 (inactive) | -0.503 | -0.128 | 0.441 | 0.489 | 1.83 | 0.503 (inactive) | 0.0341 | 30.5 (active) | 27.1 (active) | 1.25 (inactive) | 2.07 (inactive) | 0.436 | 0.923 (inactive) | 1.6 (inactive) | 2.22
2 | CC1CC/C=C\[C@H]2OC34C=CCN(CCN5CCOCC5)C(=O)[C@H]3N(CCO)C(=O)[C@@H]4C2C(=O)O1 (stereo not given in full) | -0.249 | -0.894 (inactive) | 0.463 (inactive) | -0.216 (inactive) | -0.626 (inactive) | -0.638 | -0.178 | 0.161 | 0.213 | -0.636 | 0.413 (inactive) | 0.213 | 3.04 (inactive) | 0.397 (inactive) | -0.174 (inactive) | 0.38 (inactive) | -0.0354 | 0.994 (inactive) | 0.221 (inactive) | 2.07
3 | [N-]=[N+]=NCc1ccccc1[C@H]1OC(c2ccc(OCCCO)cc2)=N[C@@]1(CCS(=O)(=O)c1ccccc1)C(N)=O | 0.524 | -0.0602 (inactive) | 0.456 (inactive) | -0.678 (inactive) | 0.237 (inactive) | 1.8 | 0.182 | 1.87 | 1.76 | -0.384 | -0.56 (inactive) | 0.345 | 24.1 (active) | 6.95 (inactive) | 1.56 (inactive) | 0.764 (inactive) | 0.273 | 1.39 (inactive) | 2.23 (inactive) | 1.78
4 | CC(=O)n1cc(C(O)C2C=CC3C(=O)N(Cc4ccccc4)C(=O)C3N2n2cnnc2)c2ccccc21 (stereo not given) | 0.363 | 0.276 (inactive) | 1.3 (inactive) | 0.631 (inactive) | -0.696 (inactive) | 1.05 | -0.152 | -0.466 | -0.0022 | 0.204 | -1.32 (inactive) | -0.0867 | 8.09 (active) | 2.31 (inactive) | 0.927 (inactive) | 1 (inactive) | -0.386 | -0.0716 (inactive) | -0.738 (inactive) | -0.392
5 | C=CCC(OC(C)=O)[C@@H]1[C@@H](N(Cc2ccc(-c3ccccc3)cc2)C(=O)c2cccc3ccccc23)c2cc(OCCCO)ccc2N1C(=O)Cc1ccc2ccccc2c1 (stereo not given in full) | -0.195 | -1.31 (inactive) | 0.457 (inactive) | 0.423 (inactive) | -0.481 (inactive) | -0.0695 | -0.17 | 0.0517 | 0.12 | 0.39 | -0.316 (inactive) | -0.191 | 1.14 (inactive) | 0.355 (inactive) | -0.498 (inactive) | 0.283 (inactive) | 0.393 | 0.949 (inactive) | -0.22 (inactive) | -4.09
6 | C=C(/C(=C/C[C@@H](OC(=O)c1ccncc1)c1ccccc1OCCO)c1cc(C(=O)OC)ccc1OC)C(C)C | 0.449 | -2.43 (inactive) | 0.128 (inactive) | 22.5 (active) | -0.267 (inactive) | 0.187 | 0.0498 | 0.438 | 1.29 | 0.698 | 0.548 (inactive) | -0.204 | 23.6 (active) | 7.36 (inactive) | 4.04 (inactive) | 1.44 (inactive) | 1.12 | -0.295 (inactive) | -1.04 (inactive) | -1.63
7 | COCCOC(=O)N1C(=O)[C@@]2(c3cc(C#CC4=CCCCC4)ccc31)[C@H](c1ccccc1OCCO)N1[C@H](c3ccccc3)[C@H](c3ccccc3)OC(=O)[C@H]1[C@@H]2C(=O)N1CCc2cc(OC)c(OC)cc2C1 | 0.316 | -1.93 (inactive) | -0.455 (inactive) | 1.03 (inactive) | 0.904 (inactive) | -0.0953 | -0.305 | -0.148 | 0.536 | 1.79 | -0.26 (inactive) | -0.715 | 2.7 (inactive) | 1.85 (inactive) | 0.578 (inactive) | 1.02 (inactive) | 0.128 | 1.41 (inactive) | 0.739 (inactive) | 1.53
8 | O=C1O[C@@H](c2ccccc2)[C@@H](c2ccccc2)N2[C@@H](c3ccccc3OCCO)[C@]3(C(=O)Nc4ccc(C#CCCO)cc43)[C@@H](C(=O)Nc3nc4ccccc4s3)[C@H]12 | 0.559 | -0.975 (inactive) | -0.562 (inactive) | -0.671 (inactive) | 0.308 (inactive) | 1.39 | 0.269 | 0.515 | 0.585 | 1.36 | 1.4 (inactive) | 0.13 | 2.06 (inactive) | 3.56 (inactive) | 1.59 (inactive) | 1.72 (inactive) | 0.206 | 1.3 (inactive) | 0.352 (inactive) | 1.23
